From PMC11062922 (Nature Chemical Biology, 2023)
Read-outs that look alike come from different tables or passages of the source.

Legend:
[1] = system: FLT4; conditions: read-out: apparent Kd, n = 1
[2] = system: IRAK4; conditions: read-out: apparent Kd, n = 1
[3] = compound concentrations:100 nM and 1000 nM (sheet 'Lestaurtinib' of Supplementary Table 1),run:Lestaurtinib_02364_R3,Plate:MR002
[4] = compound concentrations:100 nM and 1000 nM (sheet 'Lestaurtinib' of Supplementary Table 1),run:Lestaurtinib_02381_R1,Plate:MR004
[5] = compound concentrations:100 nM and 1000 nM (sheet 'Lestaurtinib' of Supplementary Table 1),run:Lestaurtinib_02381_R2,Plate:MR004
[6] = compound concentrations:100 nM and 1000 nM (sheet 'Lestaurtinib' of Supplementary Table 1),run:Lestaurtinib_02407_R2,Plate:MR005
[7] = compound concentrations:100 nM and 1000 nM (sheet 'Lestaurtinib' of Supplementary Table 1),run:Lestaurtinib_02422_R1,Plate:MR006
[8] = compound concentrations:100 nM and 1000 nM (sheet 'Lestaurtinib' of Supplementary Table 1),run:Lestaurtinib_02437_R2,Plate:MR007
[9] = compound concentrations:100 nM and 1000 nM (sheet 'Lestaurtinib' of Supplementary Table 1),run:Lestaurtinib_02438_R1,Plate:MR008

Lestaurtinib showed a potency estimated from few doses [1, 3] of 199 nM, a potency estimated from few doses ([1]; compound concentrations:100 nM and 1000 nM (sheet 'Lestaurtinib' of Supplementary Table 1),run:Lestaurtinib_02367_R2,Plate:MR003) of 462 nM and a potency estimated from few doses ([1]; compound concentrations:100 nM and 1000 nM (sheet 'Lestaurtinib' of Supplementary Table 1),run:Lestaurtinib_02367_R3,Plate:MR003) of 74.5 nM. The potency estimated from few doses [1, 4] was 202 nM, the potency estimated from few doses [1, 5] was 158 nM and the potency estimated from few doses [1, 6] was 157 nM. For the same substance, the potency estimated from few doses [1, 7] was 289 nM, the potency estimated from few doses ([1]; compound concentrations:100 nM and 1000 nM (sheet 'Lestaurtinib' of Supplementary Table 1),run:Lestaurtinib_02422_R2,Plate:MR006) was 26 nM and the potency estimated from few doses ([1]; compound concentrations:100 nM and 1000 nM (sheet 'Lestaurtinib' of Supplementary Table 1),run:Lestaurtinib_02437_R1,Plate:MR007) was 520 nM. It also gave a potency estimated from few doses [1, 8] of 1240 nM, a potency estimated from few doses [1, 9] of 25.6 nM and a potency estimated from few doses ([1]; compound concentrations:100 nM and 1000 nM (sheet 'Lestaurtinib' of Supplementary Table 1),run:Lestaurtinib_02443_R3,Plate:MR009) of 154 nM. The potency estimated from few doses ([1]; compound concentrations:100 nM and 1000 nM (sheet 'Lestaurtinib' of Supplementary Table 1),run:Lestaurtinib_02473_R1,Plate:MR010) was 310 nM, the potency estimated from few doses ([1]; compound concentrations:100 nM and 1000 nM (sheet 'Lestaurtinib' of Supplementary Table 1),run:Lestaurtinib_02473_R2,Plate:MR010) was 316 nM and the potency estimated from few doses ([1]; compound concentrations:100 nM and 1000 nM (sheet 'Lestaurtinib' of Supplementary Table 1),run:Lestaurtinib_02482_R3,Plate:MR011) was 229 nM. For the same substance, the potency estimated from few doses ([1]; compound concentrations:100 nM and 1000 nM (sheet 'Lestaurtinib' of Supplementary Table 1),run:Lestaurtinib_02487_R2,Plate:MR012) was 131 nM, the potency estimated from few doses ([1]; compound concentrations:100 nM and 1000 nM (sheet 'Lestaurtinib' of Supplementary Table 1),run:Lestaurtinib_02566_R1,Plate:MR014) was 1590 nM and the potency estimated from few doses ([1]; compound concentrations:100 nM and 1000 nM (sheet 'Lestaurtinib' of Supplementary Table 1),run:Lestaurtinib_02566_R2,Plate:MR014) was 90.7 nM. The potency estimated from few doses ([1]; compound concentrations:100 nM and 1000 nM (sheet 'Lestaurtinib' of Supplementary Table 1),run:Lestaurtinib_02566_R3,Plate:MR014) was 77.7 nM, the potency estimated from few doses ([1]; compound concentrations:100 nM and 1000 nM (sheet 'Lestaurtinib' of Supplementary Table 1),run:Lestaurtinib_02577_R2,Plate:MR016) was 225 nM and the potency estimated from few doses ([1]; compound concentrations:100 nM and 1000 nM (sheet 'Lestaurtinib' of Supplementary Table 1),run:Lestaurtinib_02577_R3,Plate:MR016) was 160 nM. It also gave a potency estimated from few doses ([1]; compound concentrations:100 nM and 1000 nM (sheet 'Lestaurtinib' of Supplementary Table 1),run:Lestaurtinib_02584_R1,Plate:MR017) of 396 nM, a potency estimated from few doses ([1]; compound concentrations:100 nM and 1000 nM (sheet 'Lestaurtinib' of Supplementary Table 1),run:Lestaurtinib_02584_R2,Plate:MR017) of 124 nM and a potency estimated from few doses ([1]; compound concentrations:100 nM and 1000 nM (sheet 'Lestaurtinib' of Supplementary Table 1),run:Lestaurtinib_02584_R3,Plate:MR017) of 434 nM. It also gave a potency estimated from few doses ([1]; compound concentrations:100 nM and 1000 nM (sheet 'Lestaurtinib' of Supplementary Table 1),run:Lestaurtinib_02601_R1,Plate:MR018) of 286 nM, a potency estimated from few doses ([1]; compound concentrations:100 nM and 1000 nM (sheet 'Lestaurtinib' of Supplementary Table 1),run:Lestaurtinib_02601_R2,Plate:MR018) of 202 nM and a potency estimated from few doses ([1]; compound concentrations:100 nM and 1000 nM (sheet 'Lestaurtinib' of Supplementary Table 1),run:Lestaurtinib_02601_R3,Plate:MR018) of 86 nM. For the same substance, the potency estimated from few doses ([1]; compound concentrations:100 nM and 1000 nM (sheet 'Lestaurtinib' of Supplementary Table 1),run:Lestaurtinib_02606_R3,Plate:MR019) was 231 nM, the potency estimated from few doses ([1]; compound concentrations:100 nM and 1000 nM (sheet 'Lestaurtinib' of Supplementary Table 1),run:Lestaurtinib_02624_R1,Plate:MR020) was 358 nM and the potency estimated from few doses ([1]; compound concentrations:100 nM and 1000 nM (sheet 'Lestaurtinib' of Supplementary Table 1),run:Lestaurtinib_02624_R2,Plate:MR020) was 135 nM. It also gave a potency estimated from few doses ([1]; compound concentrations:100 nM and 1000 nM (sheet 'Lestaurtinib' of Supplementary Table 1),run:Lestaurtinib_02624_R3,Plate:MR020) of 359 nM, a potency estimated from few doses ([1]; compound concentrations:100 nM and 1000 nM (sheet 'Lestaurtinib' of Supplementary Table 1),run:Lestaurtinib_02724_R2,Plate:MR021) of 319 nM and a potency estimated from few doses ([1]; compound concentrations:100 nM and 1000 nM (sheet 'Lestaurtinib' of Supplementary Table 1),run:Lestaurtinib_02741_R2,Plate:MR023) of 701 nM. For the same substance, the potency estimated from few doses ([1]; compound concentrations:100 nM and 1000 nM (sheet 'Lestaurtinib' of Supplementary Table 1),run:Lestaurtinib_02748_R1,Plate:MR024) was 330 nM, the potency estimated from few doses ([1]; compound concentrations:100 nM and 1000 nM (sheet 'Lestaurtinib' of Supplementary Table 1),run:Lestaurtinib_02748_R2,Plate:MR024) was 521 nM and the potency estimated from few doses ([1]; compound concentrations:100 nM and 1000 nM (sheet 'Lestaurtinib' of Supplementary Table 1),run:Lestaurtinib_02748_R3,Plate:MR024) was 161 nM. It also gave a potency estimated from few doses ([1]; compound concentrations:100 nM and 1000 nM (sheet 'Lestaurtinib' of Supplementary Table 1),run:Lestaurtinib_02752_R1,Plate:MR025) of 310 nM, a potency estimated from few doses ([1]; compound concentrations:100 nM and 1000 nM (sheet 'Lestaurtinib' of Supplementary Table 1),run:Lestaurtinib_02752_R3,Plate:MR025) of 254 nM and a potency estimated from few doses ([1]; compound concentrations:100 nM and 1000 nM (sheet 'Lestaurtinib' of Supplementary Table 1),run:Lestaurtinib_02765_R2,Plate:MR026) of 162 nM. The potency estimated from few doses ([1]; compound concentrations:100 nM and 1000 nM (sheet 'Lestaurtinib' of Supplementary Table 1),run:Lestaurtinib_02765_R3,Plate:MR026) was 400 nM, the potency estimated from few doses ([1]; compound concentrations:100 nM and 1000 nM (sheet 'Lestaurtinib' of Supplementary Table 1),run:Lestaurtinib_02766_R1,Plate:MR027) was 350 nM and the potency estimated from few doses ([1]; compound concentrations:100 nM and 1000 nM (sheet 'Lestaurtinib' of Supplementary Table 1),run:Lestaurtinib_02766_R3,Plate:MR027) was 237 nM. It also gave a potency estimated from few doses ([1]; compound concentrations:100 nM and 1000 nM (sheet 'Lestaurtinib' of Supplementary Table 1),run:Lestaurtinib_02768_R1,Plate:MR028) of 180 nM, a potency estimated from few doses ([1]; compound concentrations:100 nM and 1000 nM (sheet 'Lestaurtinib' of Supplementary Table 1),run:Lestaurtinib_02768_R2,Plate:MR028) of 389 nM and a potency estimated from few doses ([1]; compound concentrations:100 nM and 1000 nM (sheet 'Lestaurtinib' of Supplementary Table 1),run:Lestaurtinib_02768_R3,Plate:MR028) of 493 nM. The potency estimated from few doses ([1]; compound concentrations:100 nM and 1000 nM (sheet 'Lestaurtinib' of Supplementary Table 1),run:Lestaurtinib_02795_R1,Plate:MR022) was 391 nM, the potency estimated from few doses ([1]; compound concentrations:100 nM and 1000 nM (sheet 'Lestaurtinib' of Supplementary Table 1),run:Lestaurtinib_02795_R2,Plate:MR022) was 229 nM and the potency estimated from few doses ([1]; compound concentrations:100 nM and 1000 nM (sheet 'Lestaurtinib' of Supplementary Table 1),run:Lestaurtinib_02795_R3,Plate:MR022) was 297 nM. For the same substance, the potency estimated from few doses ([1]; compound concentrations:100 nM and 1000 nM (sheet 'Lestaurtinib' of Supplementary Table 1),run:Lestaurtinib_02802_R1,Plate:MR029) was 183 nM, the potency estimated from few doses ([1]; compound concentrations:100 nM and 1000 nM (sheet 'Lestaurtinib' of Supplementary Table 1),run:Lestaurtinib_02896_R1,Plate:MR030) was 159 nM and the potency estimated from few doses ([1]; compound concentrations:100 nM and 1000 nM (sheet 'Lestaurtinib' of Supplementary Table 1),run:Lestaurtinib_02896_R2,Plate:MR030) was 151 nM. The potency estimated from few doses ([1]; compound concentrations:100 nM and 1000 nM (sheet 'Lestaurtinib' of Supplementary Table 1),run:Lestaurtinib_02896_R3,Plate:MR030) was 372 nM, the potency estimated from few doses ([1]; compound concentrations:100 nM and 1000 nM (sheet 'Lestaurtinib' of Supplementary Table 1),run:Lestaurtinib_03172_R3,Plate:MR031) was 131 nM and the potency estimated from few doses ([1]; compound concentrations:100 nM and 1000 nM (sheet 'Lestaurtinib' of Supplementary Table 1),run:Lestaurtinib_03252_R1,Plate:MR032) was 229 nM. For the same substance, the potency estimated from few doses ([1]; compound concentrations:100 nM and 1000 nM (sheet 'Lestaurtinib' of Supplementary Table 1),run:Lestaurtinib_03252_R2,Plate:MR032) was 76.2 nM, the potency estimated from few doses ([1]; compound concentrations:100 nM and 1000 nM (sheet 'Lestaurtinib' of Supplementary Table 1),run:Lestaurtinib_03260_R1,Plate:MR033) was 162 nM and the potency estimated from few doses ([1]; compound concentrations:100 nM and 1000 nM (sheet 'Lestaurtinib' of Supplementary Table 1),run:Lestaurtinib_03260_R3,Plate:MR033) was 388 nM. It also gave a potency estimated from few doses ([2]; compound concentrations:100 nM and 1000 nM (sheet 'Lestaurtinib' of Supplementary Table 1),run:Lestaurtinib_02339_R2,Plate:MR001) of 146 nM, a potency estimated from few doses ([2]; compound concentrations:100 nM and 1000 nM (sheet 'Lestaurtinib' of Supplementary Table 1),run:Lestaurtinib_02339_R3,Plate:MR001) of 62 nM and a potency estimated from few doses ([2]; compound concentrations:100 nM and 1000 nM (sheet 'Lestaurtinib' of Supplementary Table 1),run:Lestaurtinib_02364_R1,Plate:MR002) of 77.8 nM. The potency estimated from few doses [2, 3] was 95 nM, the potency estimated from few doses [2, 4] was 93.9 nM and the potency estimated from few doses [2, 5] was 76.7 nM. It also gave a potency estimated from few doses ([2]; compound concentrations:100 nM and 1000 nM (sheet 'Lestaurtinib' of Supplementary Table 1),run:Lestaurtinib_02381_R3,Plate:MR004) of 65.8 nM, a potency estimated from few doses ([2]; compound concentrations:100 nM and 1000 nM (sheet 'Lestaurtinib' of Supplementary Table 1),run:Lestaurtinib_02407_R1,Plate:MR005) of 69.8 nM and a potency estimated from few doses [2, 6] of 55.3 nM. The potency estimated from few doses ([2]; compound concentrations:100 nM and 1000 nM (sheet 'Lestaurtinib' of Supplementary Table 1),run:Lestaurtinib_02407_R3,Plate:MR005) was 85.3 nM, the potency estimated from few doses [2, 7] was 136 nM and the potency estimated from few doses ([2]; compound concentrations:100 nM and 1000 nM (sheet 'Lestaurtinib' of Supplementary Table 1),run:Lestaurtinib_02422_R3,Plate:MR006) was 131 nM. The potency estimated from few doses [2, 8] was 140 nM, the potency estimated from few doses [2, 9] was 79.9 nM and the potency estimated from few doses ([2]; compound concentrations:100 nM and 1000 nM (sheet 'Lestaurtinib' of Supplementary Table 1),run:Lestaurtinib_02443_R1,Plate:MR009) was 113 nM.
